From PubChem BioAssay
Compounds with a hit are over-represented: about 19% of the library has one in this group of screens.
TDP1 cell noCPT = qHTS for Inhibitors of human tyrosyl-DNA phosphodiesterase 1 (TDP1): qHTS in cells in absence of CPT; DT40 Tdp1-/- hTDP1 cells, no CPT, ATP luminescence, 48 h; Potency, µM (top dose mostly 46.2 µM), actives largely listed as inhibitors; hit rate 15% among 420,000; also: nearly all actives have a fitted effect of over 55% in size
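Growth of hTDP1-complemented DT40 Tdp1-knockout cells is measured by ATP luminescence after at least 48 hr compound exposure at 37 °C, with DMSO substituting for the 20 nM CPT used in the parallel screen.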
HT1080 IDH1KD tx = HT-1080 IDH1 knockdown cell toxicity (counter line); HT-1080 IDH1 knockdown viability, ATP luminescence, 48 h; Potency, µM (top dose mostly 46.1 µM), hits mostly cytotoxic; hit rate 2% among 360,000; AID 686971
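Viability of IDH1-knockdown HT-1080 fibrosarcoma cells was assessed by CellTiter-Glo after 48 h at 37 °C with titrated compound; concentration-effect curves were classified by fit quality and response size.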
TDP1 cell CPT = DT40-hTDP1 cell growth loss with CPT | chicken DT40 Tdp1-/-;hTDP1 cells + 20 nM CPT, ATP luminescence, 48 h | Potency, µM (highest dose often 46.2 µM), usual class: inhibitors | hit rate 12% among 420,000 | AID 686979; also: nearly all actives have a fitted effect of over 55% in size
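Chicken DT40 Tdp1-/- cells complemented with human TDP1, 400 cells/well, exposed to compounds plus 20 nM camptothecin for at least 48 h at 37 C; viability read as ATP content by CellTiter-Glo luminescence.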
IL1B secr inh = blocks inflammasome-driven IL-1 beta release; hit rate 4.7% among 360,000; activity change, % at 57.5 µM; THP-1 LPS/ATP IL-1B secretion, AlphaLISA, 16 h; hits give low values; in the data active = activity change below about -50%; inconclusive = mostly about -30% to -49%
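Secreted IL-1B measured by AlphaLISA bead assay after 16 h compound exposure of THP-1 cells; compounds (final up to 57.5 uM) added 1 h before LPS (250 ng/mL) and ATP (1.25 mM) stimulation; lower signal means less secretion.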
HT1080NT lethal = kills 2HG-producing HT-1080-NT fibrosarcoma cells; HT-1080-NT fibrosarcoma viability, CellTiter-Glo ATP luminescence, 48 h; Potency, µM (top dose mostly 46.1 µM), hits mostly cytotoxic; hit rate 1.6% among 360,000;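 also: NT is the 2HG producing partner of a matched IDH1 knockdown line; nearly all actives have a fitted effect of over 55% in size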
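Read-out is CellTiter-Glo luminescence after 10 minutes at room temperature, following 48 hours' compound treatment of HT-1080-NT cells (750 cells/well, RPMI, 5% FBS, 37 degrees C).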
ELG1 repair inh = ELG1-dependent DNA repair inhibition. HEK293T ELG1-luciferase reporter, luminescence, 16 h; DNA damage induced by 5-fluorouridine. Potency, µM (series often up to 46.1 µM), usual class: inhibitors. hit rate 2.3% among 330,000. AID 504467; also: nearly all actives have a fitted effect of over 55% in size
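Cells (2,000 per well) received 5-fluorouridine plus test compound or DMSO and were incubated 16 hr at 37 °C, 5% CO2. Luciferase activity was read by luminescence 30 min after ONE-Glo addition; signal suppression marked inhibition of damage-induced ELG1 function.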
Large screens that a line does not name were inactive. Unless noted, calls follow the shape of the dose curve; as a rule, active = well fitted curve in the direction sought with a large enough effect; inconclusive = small, poorly fitted or top-dose-only effect, or another doubt; inactive = no such curve, though single readings can be large; an effect the other way counts as inactive or inconclusive.

O=C1/C(=C/c2cccs2)N=C(c2cccs2)N1Nc1ccccc1	IL1B secr inh -70.4, ELG1 repair inh inconclusive
COCCCn1c(SCC(N)=O)nnc1-c1ccccc1	none
Cc1nc(NC(=O)c2ccccc2)sc1-c1csc(Nc2ccc(C(=O)O)cc2)n1	TDP1 cell noCPT 12µM, TDP1 cell CPT 21µM, IL1B secr inh inconclusive, ELG1 repair inh inconclusive
COc1ccc(CNC(=O)c2ccc(-c3c(C)noc3C)c3ccoc23)cc1OC	TDP1 cell noCPT inconclusive, TDP1 cell CPT inconclusive (no result: ELG1 repair inh)
CC1=C(c2ccc(C(C)C)cc2)S(=O)(=O)NC1=NCc1ccc(OC(C)C)cc1	none (no result: HT1080 IDH1KD tx, IL1B secr inh, HT1080NT lethal, ELG1 repair inh)
CC[n+]1c(/C=C(\C)OC)sc2ccccc21	ELG1 repair inh inconclusive
COc1ccc(NC(=O)c2oc3ccccc3c2NC(=O)c2cc(=O)c3cc(Cl)ccc3o2)cc1	none (no result: HT1080 IDH1KD tx, IL1B secr inh, HT1080NT lethal, ELG1 repair inh)
C1=CN2CC=Cc3cc(/C=C/c4ccnc5ccccc45)cc(c32)C1	TDP1 cell noCPT 7.08µM, TDP1 cell CPT 10µM (no result: HT1080 IDH1KD tx, IL1B secr inh, HT1080NT lethal, ELG1 repair inh)
COc1cccc(OC)c1CN1CCCC(C(=O)c2ccccc2SC)C1 (stereo unspecified)	TDP1 cell noCPT 21µM, TDP1 cell CPT 16µM, IL1B secr inh inconclusive
CCN1/C(=C/C=C/C=C/C=C/c2sc3ccccc3[n+]2CC)Sc2ccccc21	TDP1 cell noCPT 0.231µM, TDP1 cell CPT 0.517µM, IL1B secr inh inconclusive, ELG1 repair inh inconclusive
CC(=O)Oc1c(S(=O)(=O)c2ccccc2)c(C)nn1C(C)(C)C	none (no result: ELG1 repair inh)
COc1ccc(N2CC(C(=O)Nc3ccccc3N3CCCC3)CC2=O)c(OC)c1 (stereo unspecified)	TDP1 cell noCPT 4.6µM, HT1080 IDH1KD tx 23µM, TDP1 cell CPT 2.9µM, HT1080NT lethal inconclusive
CC(C)(C)OC(=O)NCC12C=CC(O1)C1C(=O)N(Cc3ccccc3)C(=O)C12 (stereo unspecified)	TDP1 cell noCPT inconclusive, TDP1 cell CPT inconclusive, ELG1 repair inh 23.1µM
COc1ccc(N2CCN(C(=O)CCS(=O)(=O)c3ccc4c(c3)NC(=O)C(C)S4)CC2)cc1 (stereo unspecified)	TDP1 cell noCPT 10µM, TDP1 cell CPT inconclusive
CN(C)c1cc(-c2cccc(NS(C)(=O)=O)c2)ncn1	none (no result: HT1080 IDH1KD tx, IL1B secr inh, HT1080NT lethal, ELG1 repair inh)
CCc1c(C)nc(SCC(=O)N2CCCCC2C)[nH]c1=O (stereo unspecified)	ELG1 repair inh inconclusive
CCCOC(=S)Nc1ccccc1	ELG1 repair inh inconclusive
COc1ccc(C(=O)COC(=O)c2ccc(OC)c(OC)c2)cc1OC	none
COc1ccc(Cl)cc1C(=O)Nc1ccc2nc(Nc3cccc(Cl)c3)cc(C)c2c1	TDP1 cell noCPT 12µM, TDP1 cell CPT 21µM (no result: HT1080 IDH1KD tx, IL1B secr inh, HT1080NT lethal, ELG1 repair inh)
CCc1ccc(-c2cc(C)no2)cc1S(=O)(=O)NCc1ccco1	TDP1 cell noCPT inconclusive, HT1080 IDH1KD tx inconclusive, TDP1 cell CPT 21µM
Nc1c(C(=O)NCCN2CCOCC2)c2nc3ccccc3nc2n1CCc1ccccc1	TDP1 cell noCPT 20.6µM, HT1080 IDH1KD tx inconclusive, TDP1 cell CPT inconclusive, IL1B secr inh -58.9, HT1080NT lethal inconclusive, ELG1 repair inh inconclusive
C[C@@H]1CCC2C(C)(C)C3CC21CC[C@@]3(C)O (stereo partly specified)	none (no result: HT1080 IDH1KD tx, IL1B secr inh, HT1080NT lethal, ELG1 repair inh)
Cc1ccc(CCNC(=O)CCSCc2ccccc2Cl)cc1	none (no result: HT1080 IDH1KD tx, IL1B secr inh, HT1080NT lethal, ELG1 repair inh)
CCC(=O)NC(=S)Nc1ccc(-c2nc3ccccc3s2)cc1	HT1080NT lethal inconclusive, ELG1 repair inh inconclusive
COC(=O)c1cc(C)nc(Nc2nc(C(N)Cc3ccc(Cl)cc3)cs2)n1 (stereo unspecified)	TDP1 cell noCPT inconclusive, HT1080 IDH1KD tx inconclusive, TDP1 cell CPT inconclusive, IL1B secr inh -68 (no result: ELG1 repair inh)
O=c1cc(O)c(Cl)c[nH]1	none (no result: HT1080 IDH1KD tx, IL1B secr inh, HT1080NT lethal, ELG1 repair inh)
COC(=O)c1ccc(C(=O)OC)c(NC(=O)c2cnn3c(C(F)F)cc(-c4ccc(C)cc4)nc23)c1	none (no result: HT1080 IDH1KD tx, IL1B secr inh, HT1080NT lethal, ELG1 repair inh)
COc1ccccc1CN1CCC(CNS(=O)(=O)c2cc(-c3onc(C)c3C)ccc2OC)CC1	TDP1 cell noCPT 21µM, HT1080 IDH1KD tx 18µM, TDP1 cell CPT 21µM, IL1B secr inh inconclusive, HT1080NT lethal 18µM
COc1ccc(CNC(=O)c2cccc3c(-c4cccc(C(N)=O)c4)coc23)cc1OC	TDP1 cell noCPT 5.2µM, HT1080 IDH1KD tx 5.8µM, TDP1 cell CPT 3.7µM, HT1080NT lethal inconclusive (no result: ELG1 repair inh)
